# Measured values published in the supplement of paper PMC11732987, “Enantioselective OTUD7B fragment discovery through chemoproteomics screening and high-throughput optimisation” (Communications Chemistry, 2025).
# Values without a mark were called inactive.
# Key:
# Experiment in all cases: log2 ratio of Biotin-Ahx-Ub-VS probe labelling (fragment/DMSO); higher = less target engagement (more negative = stronger competition), active = hit call of the paper (q ≤ 0.05, log2 ratio ≤ -1)
# Details in all cases: compound concentration: 200 uM; treatment time: 3 h
# ALG13 = molecular target: T1, ALG13 (UniProt Q9NP73)
# T1 sequence (whole entry): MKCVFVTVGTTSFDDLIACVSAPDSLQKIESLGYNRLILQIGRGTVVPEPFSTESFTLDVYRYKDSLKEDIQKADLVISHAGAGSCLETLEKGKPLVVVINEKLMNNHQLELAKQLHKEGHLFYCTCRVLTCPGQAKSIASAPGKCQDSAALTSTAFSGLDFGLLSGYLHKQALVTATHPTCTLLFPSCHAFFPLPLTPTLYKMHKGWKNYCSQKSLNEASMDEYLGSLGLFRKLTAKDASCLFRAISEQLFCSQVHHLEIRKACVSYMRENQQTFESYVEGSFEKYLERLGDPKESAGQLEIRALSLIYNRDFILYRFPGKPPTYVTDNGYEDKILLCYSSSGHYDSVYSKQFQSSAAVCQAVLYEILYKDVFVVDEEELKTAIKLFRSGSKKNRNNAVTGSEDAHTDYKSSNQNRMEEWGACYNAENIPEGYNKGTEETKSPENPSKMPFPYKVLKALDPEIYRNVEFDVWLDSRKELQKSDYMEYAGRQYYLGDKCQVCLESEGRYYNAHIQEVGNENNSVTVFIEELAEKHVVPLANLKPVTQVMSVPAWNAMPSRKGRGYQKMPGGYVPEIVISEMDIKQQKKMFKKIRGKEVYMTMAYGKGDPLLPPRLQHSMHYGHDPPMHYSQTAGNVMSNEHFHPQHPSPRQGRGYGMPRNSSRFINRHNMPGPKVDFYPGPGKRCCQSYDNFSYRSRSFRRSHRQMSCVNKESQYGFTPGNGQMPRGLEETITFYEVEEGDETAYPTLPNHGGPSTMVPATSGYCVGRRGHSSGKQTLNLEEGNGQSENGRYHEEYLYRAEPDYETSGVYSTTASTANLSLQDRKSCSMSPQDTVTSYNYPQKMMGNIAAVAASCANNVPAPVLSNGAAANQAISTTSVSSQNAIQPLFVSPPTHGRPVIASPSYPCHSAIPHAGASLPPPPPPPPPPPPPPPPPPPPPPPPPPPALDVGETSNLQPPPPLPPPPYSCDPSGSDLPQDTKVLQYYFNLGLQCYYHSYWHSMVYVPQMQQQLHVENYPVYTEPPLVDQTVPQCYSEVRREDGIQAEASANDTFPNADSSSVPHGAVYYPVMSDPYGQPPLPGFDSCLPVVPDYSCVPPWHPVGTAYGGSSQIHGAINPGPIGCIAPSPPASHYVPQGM
# Procedure, shortened: (§1)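 Average log2 ratios of fragment over vehicle were obtained by unpaired t-test from global-median-normalised Spectronaut label-free quantities. Proteins with ≥2 unique peptides were included. HEK293T lysate (495 µg per sample) was treated in triplicate with fragment at 200 µM or vehicle for 3 h, then with Biotin-Ahx-Ub-VS at 0.5 µM final for 1 h, and labelled DUBs were NeutrAvidin-enriched and run by diaPASEF LC-MS/MS.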
# ATXN3 = ATXN3 (UniProt P54252)
# Chain of ATXN3 (P54252 whole entry): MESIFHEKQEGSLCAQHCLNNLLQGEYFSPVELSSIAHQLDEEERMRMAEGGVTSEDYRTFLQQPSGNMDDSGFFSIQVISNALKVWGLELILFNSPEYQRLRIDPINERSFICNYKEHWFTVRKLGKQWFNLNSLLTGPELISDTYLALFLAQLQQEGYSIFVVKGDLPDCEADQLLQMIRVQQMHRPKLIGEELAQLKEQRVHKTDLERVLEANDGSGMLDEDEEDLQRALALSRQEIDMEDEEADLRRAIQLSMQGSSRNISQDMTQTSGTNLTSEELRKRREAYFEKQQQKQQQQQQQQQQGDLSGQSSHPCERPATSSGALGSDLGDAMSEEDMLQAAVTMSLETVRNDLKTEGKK
# Procedure, shortened: as §1
# BAP1 = molecular target: T2, BAP1 (UniProt Q92560)
# T2 sequence (whole entry): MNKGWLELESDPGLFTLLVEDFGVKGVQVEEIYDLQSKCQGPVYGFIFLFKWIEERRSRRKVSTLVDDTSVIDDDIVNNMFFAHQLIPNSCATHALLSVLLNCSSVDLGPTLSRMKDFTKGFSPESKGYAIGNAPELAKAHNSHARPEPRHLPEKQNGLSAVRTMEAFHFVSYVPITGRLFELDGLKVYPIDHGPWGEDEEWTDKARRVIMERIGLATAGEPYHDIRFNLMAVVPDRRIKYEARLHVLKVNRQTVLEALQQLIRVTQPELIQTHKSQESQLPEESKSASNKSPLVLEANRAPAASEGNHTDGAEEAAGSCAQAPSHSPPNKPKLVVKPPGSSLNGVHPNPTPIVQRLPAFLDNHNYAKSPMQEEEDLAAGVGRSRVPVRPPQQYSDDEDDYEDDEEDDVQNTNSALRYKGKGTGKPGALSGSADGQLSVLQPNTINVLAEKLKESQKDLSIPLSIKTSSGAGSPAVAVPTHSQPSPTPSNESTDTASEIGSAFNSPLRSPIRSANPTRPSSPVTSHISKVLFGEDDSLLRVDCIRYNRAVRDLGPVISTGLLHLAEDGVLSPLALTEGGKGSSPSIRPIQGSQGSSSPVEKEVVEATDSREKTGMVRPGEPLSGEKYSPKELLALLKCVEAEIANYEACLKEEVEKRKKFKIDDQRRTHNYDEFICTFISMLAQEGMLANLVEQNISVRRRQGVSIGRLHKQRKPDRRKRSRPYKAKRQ
# Procedure, shortened: as §1
# EIF3F = EIF3F (UniProt O00303)
# Chain of EIF3F (O00303 whole entry): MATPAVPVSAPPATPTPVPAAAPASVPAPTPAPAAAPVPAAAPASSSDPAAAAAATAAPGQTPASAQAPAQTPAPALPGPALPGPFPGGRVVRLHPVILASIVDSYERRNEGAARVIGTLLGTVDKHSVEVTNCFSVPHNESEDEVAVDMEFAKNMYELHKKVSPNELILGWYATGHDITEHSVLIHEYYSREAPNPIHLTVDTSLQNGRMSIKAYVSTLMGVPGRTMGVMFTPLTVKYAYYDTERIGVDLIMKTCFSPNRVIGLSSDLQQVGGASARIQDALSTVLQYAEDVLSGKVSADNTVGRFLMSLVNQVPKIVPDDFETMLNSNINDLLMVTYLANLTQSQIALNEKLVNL
# Procedure, shortened: as §1
# EIF3H = EIF3H (UniProt O15372)
# Chain of EIF3H (O15372 whole entry): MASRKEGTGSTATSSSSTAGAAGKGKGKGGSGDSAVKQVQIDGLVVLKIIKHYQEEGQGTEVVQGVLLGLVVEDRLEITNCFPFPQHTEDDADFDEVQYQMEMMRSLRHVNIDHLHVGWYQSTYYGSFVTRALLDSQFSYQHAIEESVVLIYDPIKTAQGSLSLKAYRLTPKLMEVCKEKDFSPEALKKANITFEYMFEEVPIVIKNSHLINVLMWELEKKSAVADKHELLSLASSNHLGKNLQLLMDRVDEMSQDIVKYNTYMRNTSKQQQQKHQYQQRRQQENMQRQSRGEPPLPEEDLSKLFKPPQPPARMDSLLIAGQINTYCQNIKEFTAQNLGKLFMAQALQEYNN
# Procedure, shortened: as §1
# FAM105A = molecular target: T3, FAM105A (UniProt Q9NUU6)
# T3 sequence (whole entry): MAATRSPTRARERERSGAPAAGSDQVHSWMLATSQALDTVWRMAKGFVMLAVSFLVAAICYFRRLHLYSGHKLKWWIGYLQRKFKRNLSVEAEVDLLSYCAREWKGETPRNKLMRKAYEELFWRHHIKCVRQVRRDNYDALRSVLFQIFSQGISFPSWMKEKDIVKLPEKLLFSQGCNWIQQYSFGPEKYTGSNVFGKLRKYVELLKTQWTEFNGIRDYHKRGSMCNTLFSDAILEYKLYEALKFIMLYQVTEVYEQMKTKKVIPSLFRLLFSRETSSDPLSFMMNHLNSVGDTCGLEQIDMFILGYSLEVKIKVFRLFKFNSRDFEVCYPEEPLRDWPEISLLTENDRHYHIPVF
# Procedure, shortened: as §1
# OTUB1 = OTUB1 (UniProt Q96FW1)
# Chain of OTUB1 (Q96FW1 whole entry): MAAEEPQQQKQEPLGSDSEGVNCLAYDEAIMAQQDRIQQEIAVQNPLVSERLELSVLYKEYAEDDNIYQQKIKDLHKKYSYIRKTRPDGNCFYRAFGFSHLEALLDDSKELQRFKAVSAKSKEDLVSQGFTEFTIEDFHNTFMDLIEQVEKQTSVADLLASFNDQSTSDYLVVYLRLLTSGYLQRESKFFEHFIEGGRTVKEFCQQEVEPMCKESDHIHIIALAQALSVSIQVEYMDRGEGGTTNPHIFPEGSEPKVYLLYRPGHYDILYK
# Procedure, shortened: as §1
# OTUD4 = molecular target: T4, OTUD4 (UniProt Q01804)
# T4 sequence (whole entry): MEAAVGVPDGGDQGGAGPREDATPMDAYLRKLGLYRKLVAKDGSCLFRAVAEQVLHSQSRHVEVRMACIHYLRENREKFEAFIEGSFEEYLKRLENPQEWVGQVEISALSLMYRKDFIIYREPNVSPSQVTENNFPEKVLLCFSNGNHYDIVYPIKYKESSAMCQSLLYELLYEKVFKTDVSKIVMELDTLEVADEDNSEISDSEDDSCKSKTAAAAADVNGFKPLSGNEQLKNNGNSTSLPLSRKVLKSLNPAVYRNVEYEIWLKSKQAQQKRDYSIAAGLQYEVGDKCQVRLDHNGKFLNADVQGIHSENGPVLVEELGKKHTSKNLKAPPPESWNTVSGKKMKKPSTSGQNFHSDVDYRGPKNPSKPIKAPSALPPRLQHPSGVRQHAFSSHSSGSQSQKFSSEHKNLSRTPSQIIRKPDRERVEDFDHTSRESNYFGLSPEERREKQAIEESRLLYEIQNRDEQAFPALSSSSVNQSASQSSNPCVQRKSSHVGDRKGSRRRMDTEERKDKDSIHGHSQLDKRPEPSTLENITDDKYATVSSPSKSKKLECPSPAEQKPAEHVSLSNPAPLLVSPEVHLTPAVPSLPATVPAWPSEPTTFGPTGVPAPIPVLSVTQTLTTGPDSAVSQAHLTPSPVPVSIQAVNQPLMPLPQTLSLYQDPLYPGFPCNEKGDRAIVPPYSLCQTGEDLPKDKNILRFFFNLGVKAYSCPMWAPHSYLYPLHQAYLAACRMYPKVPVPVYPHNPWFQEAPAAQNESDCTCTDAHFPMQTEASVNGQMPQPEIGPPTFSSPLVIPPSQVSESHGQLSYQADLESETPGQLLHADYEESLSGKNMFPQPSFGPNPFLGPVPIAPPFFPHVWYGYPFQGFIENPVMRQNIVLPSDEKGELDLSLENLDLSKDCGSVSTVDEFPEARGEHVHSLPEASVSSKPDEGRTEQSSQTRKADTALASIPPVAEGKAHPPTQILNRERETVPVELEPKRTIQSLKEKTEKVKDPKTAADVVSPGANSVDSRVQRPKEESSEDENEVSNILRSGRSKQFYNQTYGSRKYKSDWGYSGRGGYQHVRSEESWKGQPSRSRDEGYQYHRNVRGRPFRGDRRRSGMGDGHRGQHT
# Procedure, shortened: as §1
# OTUD5 = molecular target: T5, OTUD5 (UniProt Q96G74)
# T5 sequence (whole entry): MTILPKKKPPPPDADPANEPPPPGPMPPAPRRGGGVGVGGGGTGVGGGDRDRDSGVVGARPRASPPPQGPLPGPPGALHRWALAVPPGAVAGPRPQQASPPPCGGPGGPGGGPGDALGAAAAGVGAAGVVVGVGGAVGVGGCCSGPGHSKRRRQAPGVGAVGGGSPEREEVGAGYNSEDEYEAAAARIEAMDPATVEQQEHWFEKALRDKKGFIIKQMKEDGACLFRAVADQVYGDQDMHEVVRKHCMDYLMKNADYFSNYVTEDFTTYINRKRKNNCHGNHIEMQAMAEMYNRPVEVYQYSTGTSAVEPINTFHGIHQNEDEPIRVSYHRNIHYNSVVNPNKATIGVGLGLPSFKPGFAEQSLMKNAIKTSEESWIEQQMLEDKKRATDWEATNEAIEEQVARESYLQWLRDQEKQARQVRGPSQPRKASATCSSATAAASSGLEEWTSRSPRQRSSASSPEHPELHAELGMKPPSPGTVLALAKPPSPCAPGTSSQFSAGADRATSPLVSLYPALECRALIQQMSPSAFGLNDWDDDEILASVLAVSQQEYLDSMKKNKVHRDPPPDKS
# Procedure, shortened: as §1
structure (smiles),measurement,setting,value
Cc1ccc(-c2nnc(C)[nH]2)c(NC(=O)CCl)c1,log2 ratio of Biotin-Ahx-Ub-VS probe labelling,ALG13,0.0249
same,log2 ratio of Biotin-Ahx-Ub-VS probe labelling,ATXN3,-0.0255
same,log2 ratio of Biotin-Ahx-Ub-VS probe labelling,BAP1,-4.24 (active)
same,log2 ratio of Biotin-Ahx-Ub-VS probe labelling,EIF3F,-0.316
same,log2 ratio of Biotin-Ahx-Ub-VS probe labelling,EIF3H,0.0246
same,log2 ratio of Biotin-Ahx-Ub-VS probe labelling,FAM105A,-0.276
same,log2 ratio of Biotin-Ahx-Ub-VS probe labelling,OTUB1,0.149
same,log2 ratio of Biotin-Ahx-Ub-VS probe labelling,OTUD4,-0.353
same,log2 ratio of Biotin-Ahx-Ub-VS probe labelling,OTUD5,-0.237
